# Bioassay records (PubChem BioAssay)
# Pf Dd2 inh: qHTS Primary assay for Inhibitors of Plasmodium falciparum Dd2 growth in vitro. 120,000 tested, 4.3% active. Potency, µM (doses to about 28.9 µM), inactives show at the top dose activity, negative = inhibition, hits mostly inhibitors. P. falciparum Dd2 growth, SYBR Green, 72 h; active = well fitted inhibition curve with a large enough effect;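 also: plate controls were DMSO vehicle for no effect and reference drug for full effect; nearly all actives have a fitted effect of over 65% in size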
#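 Infected erythrocytes (Dd2, 0.3% parasitemia, 2.5% hematocrit final) are added to compound in RPMI-1640/Albumax II medium, grown 72 h at 37C in low oxygen, then lysed with saponin/Triton-X containing SYBR Green and read by fluorescence.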
# Active calls of the source: *; i = inactive; [ ] = dose if it differs, or a comment. This is one part of a sample in which hits are shown more often than they occur. Potency is read from the fitted curve at half-maximal effect.
SMILES,Pf Dd2 inh
Cc1cccc(N2CCN(C(=O)c3cnn(-c4cccc(Cl)c4C)c3C3CCNCC3)CC2)c1C,11.2µM*
C1=C(c2cc(-c3cccc4cn[nH]c34)cn3cncc23)CCOC1,i
O=C1NCCCCCN(S(=O)(=O)c2cccc(F)c2)[C@H]2CCCC[C@@H]12,14.1%
Cn1nc(C(=O)N2CCOCCNC(=O)CC2)c2ccccc21,-1.2%
COc1ccc(CNCCC(c2ccc3c(c2)OCO3)c2ccccc2OC)cc1 (configuration not stated),5.01µM*
Cc1cc(CN(C)c2cc(C3CC(O)C3)ncn2)n[nH]1 (configuration not stated),-10.4%
CCC(=O)N1Cc2ccccc2CC2(CCN(CC3CCNCC3)C2)C1 (configuration not stated),7.7%
Cc1ccccc1OCCn1cc(C(=O)C2CCCCC2)c2ccccc21,-8.8%
CCCNC(=O)N1CCC(Oc2ncccc2C(=O)N(C)C)C1 (configuration not stated),i
COc1ccc(NC(=O)Cn2c(-c3ccccc3)nc(C)c(CCO)c2=O)cc1OC,i
COc1ccc2nc(C[C@@H]3C[C@@H](C(C)C)[C@H](CNC(=O)C4CCCCC4)C=C3C)[nH]c2c1,12.6µM*
CCOC(=O)C1CCCN(C(=O)C2CC(c3ccc(CC)cc3)CN(C(=O)c3ccoc3)C2)C1 (configuration not stated),1.12µM*
Cc1nc(-c2ccc(F)cc2)n(CC(=O)Nc2cc(C(F)(F)F)ccc2Cl)c(=O)c1CCO,11.2µM*
O=C(Cc1ccccc1Cl)N1CCC(Cc2nc(-c3ccc(F)cc3)no2)CC1,23.4%
Cc1n[nH]c(C)c1CCC(=O)NC1CCCc2c1[nH]c1c(Cl)cccc21 (configuration not stated),-13.1%
CCOc1ccc(C(=O)c2cn(Cc3ccc(OC)cc3)c3cc(OC)c(OC)cc3c2=O)cc1,10µM*
CC(=O)NC1(C)CCCN(c2ccc(Oc3ccccc3)cc2)C1 (configuration not stated),17.8%[44.1 µM]
COc1ccc(-c2nnc([C@H]3CCN(S(C)(=O)=O)C3)o2)cc1,12.7%[44.1 µM]
Cc1ccc2nc(Cl)c3cc(C(=O)NC4CCCCCC4)sc3c2c1,-5.9%
Cc1ccc(C2(C(=O)NC(C)c3cnc(-c4ccncc4)nc3C)CC2)cc1 (configuration not stated),-7.2%
Cn1nc2n(c1=O)CCNCC2,4.2%
O=C(c1ccccc1F)N1CCC(Oc2cccnc2)C1 (configuration not stated),3.1%
Cc1cnc(C(=O)NC2C[C@H]3CC[C@@H](C2)N3C(=O)c2cccc(F)c2)cn1 (some centres not stated),-19.6%
COc1ccc(Cl)cc1C(=O)N1CCCC(c2[nH]ccc2C(N)=O)C1 (configuration not stated),3.0%
COc1ccc(C(=O)c2sc(Nc3ccccc3)nc2N)cc1,8.91µM*
SMILES,Pf Dd2 inh
O=C(NCC1CN(C(=O)Cc2cccc(C(F)(F)F)c2)CC12CN(c1ccccc1)C2)Nc1ccccc1 (configuration not stated),i
COCC(=O)N[C@@H]1CN(Cc2ccccc2C)C[C@H]1CO,-17.3%
Cc1cnc(-c2ccncc2)n1C1CCN(C(=O)Cc2ccccc2)CC1,-3.6%
CCCCNc1ccc2nncn2n1,24.7%
COCCOc1cc(C)c2c(c1C)C[C@H](C(C)C(=O)N1CCCCC1)CC2 (some centres not stated),-6.9%[44.1 µM]
CN(C)c1ccc(C(=O)N2CCN3C(=O)N(CC(N)=O)C(=O)[C@@H]3C2)cc1,-11.8%[44.1 µM]
Cc1ccc(CNS(=O)(=O)c2cc(Br)cc3c2N(C(=O)C2CC2)CC3)cc1,-1.2%
Cc1cccc(CC(=O)N2CCc3c(nc4cc[nH]n4c3=O)C2)c1,-13.3%
COc1ccc2cc(C3CN(C(=O)c4cccc(CO)c4)CCO3)ccc2c1 (configuration not stated),-11.3%
O=C1c2c(nc(COc3ccc4c(c3)OCO4)n2Cc2ccccc2)NCCN1Cc1cccc(Cl)c1,-14.3%
Cc1ccc(N2CC(NC(=O)c3cccc(CCC(C)(C)O)c3)CC2=O)cc1 (configuration not stated),-20.7%
O=C(CCn1ccc(=O)[nH]c1=O)N1CCc2nc(-c3ccccc3)[nH]c2C1,i
CCC1(C(=O)NCc2ccc(F)cc2)CCCCC(=O)N1 (configuration not stated),21.1%
CCOc1cc(=O)n2c(c1C(=O)Nc1cc(OC)cc(OC)c1)CCCC2,-20.5%
COCCNC(=O)[C@H]1C[C@H](Oc2ccccc2)CN1C(=O)NCc1ccccc1,i
COc1cccc(CNC(=O)C2(C)CCCCC(=O)N2)c1OC (configuration not stated),-17.5%
